# Measurements reported in PubChem BioAssay AID743172 (National Center for Advancing Translational Sciences (NCATS), 2013).
# Several values for one entry are separate records, joined by “and”; a condition that tells them apart may be missing. Equal entries are not always repeated. Inconclusive results are not listed. Unmarked numbers belong to inactive results. Activity calls are given as the source filed them. Calls come from the whole dose curve; as a rule, active = well fitted activation curve with a large enough effect; inconclusive = small, poorly fitted or top-dose-only effect; inactive = no such curve, though single readings can be large or run the other way.
# Test: Extended Characterization of HPGD Inhibitors: PGE2 Assay in LNCaP Cells
# Settings: PGE2 HTRF level, 16 h; series mostly up to 100 µM; PGE2 level, % of control (higher = increase): at the top concentration
# Source text: The central role of HPGD is to inactivate prostaglandins such as prostaglandin E2 (PGE2) or prostaglandin D2 (PGD2). These prostaglandins are involved in a number of processes, including inflammation, differentiation, and cellular signaling, which makes HPGD an important target for pharmacological intervention. A number of prostaglandins of particular biological interest have been identified as substrates of HPGD. […] Over-production of PGE2 has been reported to promote tumor-associated neovascularization, cell proliferation, and tumor growth. […] In this orthogonal assay, we set out to measure if compounds were able to increase PGE2 production NIH Chemical Genomics Center [NCGC] NIH Molecular Libraries Probe Centers Network [MLPCN] MLPCN Grant: MH084681 Assay Submitter (PI): Structural Genomics Consortium
# A549 cells, LNCaP cells or media were dispensed in 384-well plates (ProxiPlate-384 Plus, PerkinElmer, Shelton, CT) at 5,000 cells/9.9 uL/well using a CappAero384 multichannel pipette (Odense, Denmark). Separately on the plate, 10 uL of PGE2 calibration standards at a starting assay concentration of 5,000 pg/mL (1:2 dilution, 12-points, n = 1, prepared in media, Cisbio, Bedford, MA) were dispensed. Compounds (100 nL, final concentration range from 41.9 nM to 100 uM) were transferred using an ATS Acoustic Liquid Dispenser (EDC Biosystems, Fremont, CA). After being mixed using an automated liquid handler (CyBio, Jena, Germany), samples were incubated (37 deg C, 5% CO2, under a humidified atmosphere) for 16 hours. PGE2 labeled conjugates were added to each well, first 5 uL of PGE2-d2, followed by 5 uL of anti-PGE2-cryptate, centrifuged (1,500 rpm, 15 sec) and incubated (RT, protected from light) for 5 hours. Time-resolved fluorescence intensity (320 nm excitation, 615 and 665 nm emission) was measured using an Envision plate reader (PerkinElmer). Data was expressed as the ratio of 665 nm/615 nm emissions. Concentration (pg/mL) of samples were calculated from a 4-parameter logistic calibration curves of the PGE2 standards.
Compound,Potency,"PGE2 level, % of control (higher = increase) [%]"
Brc1cnc2nc(SCc3cccnc3)[nH]c2c1,7.03 µM (active),
Cc1cccc(-n2cnc3cc(C(=O)N4CCCCC4)ccc32)c1,702 nM (active) and 884 nM (active),
Cc1ccc(-n2c(C)cc(-c3nnc4n3CCCCC4)c2C)cc1,0.702 µM (active),
FC(F)(F)c1ccc(-c2nc(-c3nnc4n3CCCCC4)c(C(F)(F)F)o2)cc1,,130
Cc1cccc(-n2cnc3cc(C(=O)N4CCC(C#N)CC4)ccc32)c1,,132
Cc1cc(-c2nnc3n2CCCCC3)c(C)n1-c1cccc(Cl)c1,0.558 µM (active),
Fc1ccc(CSc2nc3ncc(Br)cc3[nH]2)cc1,35.2 µM (active),
Clc1ccc(CSc2nc3ncc(Br)cc3[nH]2)cc1Cl,22.2 µM (active),
c1ccc(-n2cc(-c3nnc4n3CCCCC4)cn2)cc1,,147
Clc1ccccc1CSc1nc2ncc(Br)cc2[nH]1,44.3 µM (active),
Brc1cnc2nc(SCc3ccncc3)[nH]c2c1,4.43 µM (active),
Cc1cc(-c2nnc3n2CCCCC3)c(C)n1-c1ccc(C(F)(F)F)cc1,3.52 µM (active),
O=C(c1ccc2c(c1)ncn2-c1ccc(Cl)cc1)N1CCCCC1,0.884 µM (active),
O=[N+]([O-])c1ccc(CSc2nc3ncc(Br)cc3[nH]2)cc1,2.22 µM (active),
CC(C)(C)c1ccc(-n2cnc3cc(C(=O)N4CCCCC4)ccc32)cc1,4.43 µM (active),
Cc1cc(-c2nnc3n2CCCCC3)c(C)n1-c1ccc(Br)cc1,2.8 µM (active),
